This passage reports growth results from PubChem BioAssay (NCI).

This is part of a sample that, as a whole, favours compounds with a hit. Of some 83,000 tested, about 20% had one in any assay.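 A percent growth of 40 corresponds to 60% growth inhibition; 0 means no net growth; -100 means all cells died. Active threshold: below 10.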 A number with no mark means an inactive call. Active and inactive are the calls of the source.

Common to all, as to test: NCI-60 one-dose screen, 48 h (100 = growth as untreated, 0 = no growth, -100 = all killed)
Common to all, as to settings: 10 µM unless noted

The subject of experiment [1] is T-47D breast.
The test system of experiment [2] is BT-549 breast.
The test system of experiment [3] is MDA-MB-435 melanoma.
Experiment [4] relates to SW-620 colon.
For experiment [5], the system named is MCF7 breast.
For experiment [6], the system named is HCT-116 colon.
Experiment [7] relates to HCC-2998 colon.
In experiment [8] the test system is KM12 colon.

For the compound `CN(c1ccc(Br)cc1)S(=O)(=O)c1ccc(-c2cnc(C3CC3)o2)cc1`, the growth in experiment [1] was 55.1%; in experiment [2], 19.3%; in experiment [3], -12.1% (active); in experiment [4], 27.9%; in experiment [5], 21.1%; in experiment [6], 14.5%. For the same compound, the growth is 16.4% in experiment [7] and 23.2% in experiment [8].

For `Cc1cn(-c2cc(NC(=O)c3cncc(C#Cc4cnc5ccc(OCCCS(C)(=O)=O)nn45)c3)cc(C(F)(F)F)c2)cn1`, the growth is 30.5% in experiment [1]; -1.88% (active) in experiment [2]; 34.7% in experiment [3]; 8.59% (active) in experiment [4]; 0.458% (active) in experiment [5]; 3.57% (active) in experiment [6]. The results for the growth in experiment [7] and in experiment [8] were 17.4% and -17.8% (active), respectively.

Regarding `Cc1ccc(S(=O)(=O)N/N=C/c2cn(-c3ccc(F)cc3)nc2-c2ccc(S(C)(=O)=O)cc2)cc1`, the growth in experiment [1] is 98.5%; in experiment [2], 105%; in experiment [3] it was 100%; in experiment [4] it was 103%; in experiment [5], 95.7%; in experiment [6], 107%. Also, the growth in experiment [7] was 108%; in experiment [8], 102%.

Consider `CC(=O)Nc1cccc(-n2cnc3cc(-c4ccc(O)cc4)ccc32)c1`, for which the growth in experiment [1] is 27.7%; in experiment [2] it was 49.2%; in experiment [3], -17.7% (active); in experiment [4], 19.4%; in experiment [5] it was 31.4%; in experiment [6], 20.8%. Further, the growth was 79.6% in experiment [7] and 20.6% in experiment [8].

With `O=C(Nc1cccc(Cl)c1)Nc1nc2ccc(-c3cccc4ccccc34)cc2s1`, the growth is 11.2% in experiment [1]; 102% in experiment [2]; 54.3% in experiment [3]; 43.7% in experiment [4]; 58.3% in experiment [5]; 27% in experiment [6]. The growth in experiment [7] is 57.3%; in experiment [8], 23%.

For `O=C1CSC(=O)N1Cc1cc2ccccc2nc1Cl`, the growth is 92.5% in experiment [1]; 95.6% in experiment [2]; 99.3% in experiment [3]; 103% in experiment [4]; 92.5% in experiment [5]; 106% in experiment [6]. Further, the growth in experiment [7] was 105%; in experiment [8] it was 101%.

On to `CC(=O)c1sc(Nc2cccc(Nc3nc(C)c(C)s3)c2)nc1C`, for which the growth in experiment [1] was 13.3%; in experiment [2], 46.2%; in experiment [3] it was 59.1%; in experiment [4] it was 62.5%; in experiment [5], 61.7%; in experiment [6] it was 44.2%. Moreover, the growth is 80.1% in experiment [7] and 60.2% in experiment [8].

As to `Fc1ccccc1/C=C(/C1=NCCN1)n1cnc2ccccc21`, the growth in experiment [1] is 99.1%; in experiment [2], 102%; in experiment [3], 96.2%; in experiment [4], 101%; in experiment [5] it was 86.2%; in experiment [6] it was 98.7%. Further, the results for the growth in experiment [7] and in experiment [8] were 102% and 96.5%, respectively.

On to `CC1=CC(=O)CC(C)(C)[C@@]1(O)/C=C/C(C)=C\C(=O)O`, for which the growth was -22.7% (active) in experiment [1]; -22.4% (active) in experiment [2]; -70.7% (active) in experiment [3]; 0.826% (active) in experiment [4]; -14.6% (active) in experiment [5]; -34% (active) in experiment [6]. Moreover, the growth in experiment [7] is -52.1% (active); in experiment [8], 3.82% (active).

On to `CCOC(=O)C1=C(C)Nc2nc3ccccc3n2C1c1cccc(Br)c1` (configuration not stated), for which the growth was 88.1% in experiment [1]; 76.9% in experiment [2]; 7.44% (active) in experiment [3]; 68.2% in experiment [4]; 38.3% in experiment [5]; 81.4% in experiment [6]. Also, the growth was 93.1% in experiment [7] and 65.6% in experiment [8].

In the case of `Cn1c2ccc(Br)cc2c2c3c(c4c5cc(F)ccc5oc4c21)C(=O)N(O)C3=O`, the growth in experiment [1] was 63%; in experiment [2], 89.4%; in experiment [3], 101%; in experiment [4], 54.5%; in experiment [5], 41.3%; in experiment [6], 75%. Also, the growth in experiment [7] is 94.6%; in experiment [8] it was 92.6%.

For `CC(=O)NC(C)(C)C(=O)N1CCC[C@H]1C(=O)NC(C)(C)C(=O)N[C@@H](C)C(=O)NC(C)(C)C(=O)NC(C)(C)C(=O)N[C@@H](CCC(N)=O)C(=O)NC(C)(C)C(=O)N[C@H](C(=O)NC(C)(C)C(=O)NCC(=O)N[C@@H](CC(C)C)C(=O)NC(C)(C)C(=O)N1CCC[C@H]1C(=O)N[C@H](C(=O)NC(C)(C)C(=O)NC(C)(C)C(=O)N[C@@H](CCC(N)=O)C(=O)N[C@@H](CCC(N)=O)C(=O)N[C@H](CO)Cc1ccccc1)C(C)C)C(C)C`, the growth was 10% [4.25 µM] in experiment [1]; -56.1% [4.25 µM] (active) in experiment [2]; 17% [4.25 µM] in experiment [3]; 45.5% [4.25 µM] in experiment [4]; 12.4% [4.25 µM] in experiment [5]; 24.1% [4.25 µM] in experiment [6]. The growth was 39.7% [4.25 µM] in experiment [7] and 35.7% [4.25 µM] in experiment [8].

On to `COc1ccc2c(c1)c(-c1nnc(N)nc1-c1cn(C)c3ccccc13)cn2C`, for which the growth in experiment [1] is 82.3%; in experiment [2], 108%; in experiment [3], 91.6%; in experiment [4] it was 94.6%; in experiment [5] it was 79.5%; in experiment [6], 89.2%. The growth in experiment [7] was 102%; in experiment [8] it was 94.6%.

On to `Nc1nc(-c2cccc([N+](=O)[O-])c2)c(N=Nc2cccc(Cl)c2)s1`, for which the growth in experiment [1] is 13.6%; in experiment [2] it was 48.7%; in experiment [3], 53.3%; in experiment [4] it was 52.4%; in experiment [5] it was 19.1%; in experiment [6], 33.2%. Also, the results for the growth in experiment [7] and in experiment [8] were 27.2% and 25.7%, respectively.

As for `O=C1NC(=O)/C(=C/c2ccc(OCc3cc4ccccc4nc3Cl)cc2)S1`, the growth in experiment [1] is 87.8%; in experiment [2] it was 123%; in experiment [3], 98.3%; in experiment [4], 104%; in experiment [5], 91.6%; in experiment [6] it was 98.1%. Besides, the growth in experiment [7] was 105%; in experiment [8], 100%.

With `CCOC(=O)c1c(Nc2ccccc2)nn2c(-c3ccc(Br)cc3)ccnc12`, the growth in experiment [1] was 41.3%; in experiment [2], 104%; in experiment [3] it was 80.3%; in experiment [4], 78.4%; in experiment [5], 80.9%; in experiment [6], 42.5%. In addition, the growth is 87.1% in experiment [7] and 78.3% in experiment [8].

Turning to `NS(=O)(=O)c1ccc(-n2cc(CC=O)nn2)cc1`, the growth in experiment [1] is 102%; in experiment [2] it was 111%; in experiment [3], 102%; in experiment [4], 109%; in experiment [5], 93.6%; in experiment [6], 108%. Further, the growth in experiment [7] was 97.9%; in experiment [8] it was 112%.

As to `CCN(CC)CCCC(C)NCC(=O)NC(c1ccc2c(c1)OCO2)c1cc(Cl)c2cccnc2c1O` (configuration not stated), the growth in experiment [1] was 40.1%; in experiment [2], 79%; in experiment [3], 8.56% (active); in experiment [4], 24.2%; in experiment [5], 7.35% (active); in experiment [6] it was 7.29% (active). Besides, the results for the growth in experiment [7] and in experiment [8] were -11.4% (active) and 9.46% (active), respectively.

As for `CN1CCN(Cc2ccc(NC(=O)c3cncc(C#Cc4cnc5ccc(NC6CCOCC6)nn45)c3)cc2C(F)(F)F)CC1`, the growth in experiment [1] was -66.2% (active); in experiment [2], -94.4% (active); in experiment [3] it was -70.2% (active); in experiment [4], -42.1% (active); in experiment [5], -60.3% (active); in experiment [6] it was -79% (active). In addition, the growth was -19.8% (active) in experiment [7] and -42.1% (active) in experiment [8].

Take `C/C(=C(/c1ccc(O)cc1)c1ccc(OCCN2CCCCCC2)cc1)c1ccccc1`: the growth in experiment [1] is 20.5%; in experiment [2], 61.1%; in experiment [3], 52.4%; in experiment [4] it was -52.6% (active); in experiment [5], 10.2%; in experiment [6], 28.2%. The growth in experiment [7] is 34.8%; in experiment [8], 43.2%.

Take `O=C(NCCCNc1cc(-c2cn(-c3ccccc3)nc2-c2cccc(O)c2)ccn1)Nc1ccc(F)cc1`: the growth is 11.3% in experiment [1]; 22% in experiment [2]; -39.5% (active) in experiment [3]; 13.5% in experiment [4]; 10.8% in experiment [5]; 10.4% in experiment [6]. The growth in experiment [7] is -60.3% (active); in experiment [8], 2.62% (active).

Turning to `CN1CCN(c2nc(-c3csc(-c4ccncc4)n3)cc3ccccc23)CC1`, the growth is 55.9% in experiment [1]; 83.5% in experiment [2]; 56.2% in experiment [3]; 74.2% in experiment [4]; 67.8% in experiment [5]; 25.4% in experiment [6]. In addition, the growth is 48.8% in experiment [7] and 62.6% in experiment [8].

Regarding `COc1ccc(/C=N/Nc2nc(N/N=C/c3ccc(OC)cc3O)nc(N3CCOCC3)n2)c(O)c1`, the growth in experiment [1] is 42.4%; in experiment [2] it was 90.3%; in experiment [3], 81%; in experiment [4], 36.3%; in experiment [5] it was 51.7%; in experiment [6], 34.4%. The growth was 81.1% in experiment [7] and 51.4% in experiment [8].

Consider `Clc1ccccc1/C=C/c1nn2c(-c3ccncc3)nnc2s1`, for which the growth in experiment [1] was 95%; in experiment [2], 107%; in experiment [3], 103%; in experiment [4], 108%; in experiment [5], 66.4%; in experiment [6], 96.5%. The growth in experiment [7] was 101%; in experiment [8] it was 110%.

As for `COc1cc(/C=N/n2cnc3oc(-c4ccccc4)cc3c2=N)cc(CN2CCOCC2)c1O`, the growth is 81.6% in experiment [1]; 109% in experiment [2]; 60.8% in experiment [3]; 86.1% in experiment [4]; 73.8% in experiment [5]; 29.8% in experiment [6]. Also, the values for the growth in experiment [7] and in experiment [8] were 101% and 41.1%, respectively.

`O=C(O)c1ccc(-n2cc(CNc3ccc(Cl)cc3)c(-c3ccc(F)cc3)n2)cc1`: the growth in experiment [1] was 91.4%; in experiment [2] it was 101%; in experiment [3], 98.1%; in experiment [4], 106%; in experiment [5], 80.1%; in experiment [6], 82.7%. The growth in experiment [7] is 112%; in experiment [8], 104%.

As for `Cn1cc2c(c1)-c1c(sc3nc(-c4ccc(NC(=O)Nc5cc(C(C)(C)C)on5)cc4)cn13)CC2`, the growth in experiment [1] is 30.2%; in experiment [2], 71.3%; in experiment [3], 51.9%; in experiment [4], 73%; in experiment [5], 15.6%; in experiment [6] it was 39%. Further, the results for the growth in experiment [7] and in experiment [8] were 63.1% and 21.7%, respectively.

Consider `CS(=O)(=O)c1ccc2c(c1)c1c(n2C(=O)c2ccc(Cl)cc2)CCCC1`, for which the growth was 18.1% in experiment [1]; 33% in experiment [2]; -24.3% (active) in experiment [3]; 13.6% in experiment [4]; 17.8% in experiment [5]; 27.6% in experiment [6]. The results for the growth in experiment [7] and in experiment [8] were 59.9% and 29.8%, respectively.

As for `COc1ccc(-c2nc3cc(Cl)c(Cl)cc3n2CC(=O)N=Nc2c(O)[nH]c3ccccc23)cc1`, the growth in experiment [1] is 57.8%; in experiment [2] it was 78.3%; in experiment [3], 68.8%; in experiment [4], 62.4%; in experiment [5] it was 45.7%; in experiment [6] it was 22.6%. Moreover, the growth in experiment [7] is 66%; in experiment [8], 68.2%.
